Screening data from PubChem BioAssay.
FadD28 FP inh: inhibitors of FadD28 bisubstrate probe binding, primary screen, biochemical, fluorescence polarization, single point; inhibition, % at 12.5 µM; AID 588549, 2011; hit rate 0.22% among 360,000; in the data active = inhibition above about 8.5%, passing the limit was not always enough
TcdB GH inh: TcdB glycohydrolase inhibitors, primary screen, biochemical, single point, plate reader. Toxin B (Clostridioides difficile), P18177. TcdB glycohydrolase enzymatic assay. inhibition, % at 9.99 µM. hit rate 0.24% among 350,000; in the data active = inhibition above about 10%
Target sequence (P18177 whole entry, looked up): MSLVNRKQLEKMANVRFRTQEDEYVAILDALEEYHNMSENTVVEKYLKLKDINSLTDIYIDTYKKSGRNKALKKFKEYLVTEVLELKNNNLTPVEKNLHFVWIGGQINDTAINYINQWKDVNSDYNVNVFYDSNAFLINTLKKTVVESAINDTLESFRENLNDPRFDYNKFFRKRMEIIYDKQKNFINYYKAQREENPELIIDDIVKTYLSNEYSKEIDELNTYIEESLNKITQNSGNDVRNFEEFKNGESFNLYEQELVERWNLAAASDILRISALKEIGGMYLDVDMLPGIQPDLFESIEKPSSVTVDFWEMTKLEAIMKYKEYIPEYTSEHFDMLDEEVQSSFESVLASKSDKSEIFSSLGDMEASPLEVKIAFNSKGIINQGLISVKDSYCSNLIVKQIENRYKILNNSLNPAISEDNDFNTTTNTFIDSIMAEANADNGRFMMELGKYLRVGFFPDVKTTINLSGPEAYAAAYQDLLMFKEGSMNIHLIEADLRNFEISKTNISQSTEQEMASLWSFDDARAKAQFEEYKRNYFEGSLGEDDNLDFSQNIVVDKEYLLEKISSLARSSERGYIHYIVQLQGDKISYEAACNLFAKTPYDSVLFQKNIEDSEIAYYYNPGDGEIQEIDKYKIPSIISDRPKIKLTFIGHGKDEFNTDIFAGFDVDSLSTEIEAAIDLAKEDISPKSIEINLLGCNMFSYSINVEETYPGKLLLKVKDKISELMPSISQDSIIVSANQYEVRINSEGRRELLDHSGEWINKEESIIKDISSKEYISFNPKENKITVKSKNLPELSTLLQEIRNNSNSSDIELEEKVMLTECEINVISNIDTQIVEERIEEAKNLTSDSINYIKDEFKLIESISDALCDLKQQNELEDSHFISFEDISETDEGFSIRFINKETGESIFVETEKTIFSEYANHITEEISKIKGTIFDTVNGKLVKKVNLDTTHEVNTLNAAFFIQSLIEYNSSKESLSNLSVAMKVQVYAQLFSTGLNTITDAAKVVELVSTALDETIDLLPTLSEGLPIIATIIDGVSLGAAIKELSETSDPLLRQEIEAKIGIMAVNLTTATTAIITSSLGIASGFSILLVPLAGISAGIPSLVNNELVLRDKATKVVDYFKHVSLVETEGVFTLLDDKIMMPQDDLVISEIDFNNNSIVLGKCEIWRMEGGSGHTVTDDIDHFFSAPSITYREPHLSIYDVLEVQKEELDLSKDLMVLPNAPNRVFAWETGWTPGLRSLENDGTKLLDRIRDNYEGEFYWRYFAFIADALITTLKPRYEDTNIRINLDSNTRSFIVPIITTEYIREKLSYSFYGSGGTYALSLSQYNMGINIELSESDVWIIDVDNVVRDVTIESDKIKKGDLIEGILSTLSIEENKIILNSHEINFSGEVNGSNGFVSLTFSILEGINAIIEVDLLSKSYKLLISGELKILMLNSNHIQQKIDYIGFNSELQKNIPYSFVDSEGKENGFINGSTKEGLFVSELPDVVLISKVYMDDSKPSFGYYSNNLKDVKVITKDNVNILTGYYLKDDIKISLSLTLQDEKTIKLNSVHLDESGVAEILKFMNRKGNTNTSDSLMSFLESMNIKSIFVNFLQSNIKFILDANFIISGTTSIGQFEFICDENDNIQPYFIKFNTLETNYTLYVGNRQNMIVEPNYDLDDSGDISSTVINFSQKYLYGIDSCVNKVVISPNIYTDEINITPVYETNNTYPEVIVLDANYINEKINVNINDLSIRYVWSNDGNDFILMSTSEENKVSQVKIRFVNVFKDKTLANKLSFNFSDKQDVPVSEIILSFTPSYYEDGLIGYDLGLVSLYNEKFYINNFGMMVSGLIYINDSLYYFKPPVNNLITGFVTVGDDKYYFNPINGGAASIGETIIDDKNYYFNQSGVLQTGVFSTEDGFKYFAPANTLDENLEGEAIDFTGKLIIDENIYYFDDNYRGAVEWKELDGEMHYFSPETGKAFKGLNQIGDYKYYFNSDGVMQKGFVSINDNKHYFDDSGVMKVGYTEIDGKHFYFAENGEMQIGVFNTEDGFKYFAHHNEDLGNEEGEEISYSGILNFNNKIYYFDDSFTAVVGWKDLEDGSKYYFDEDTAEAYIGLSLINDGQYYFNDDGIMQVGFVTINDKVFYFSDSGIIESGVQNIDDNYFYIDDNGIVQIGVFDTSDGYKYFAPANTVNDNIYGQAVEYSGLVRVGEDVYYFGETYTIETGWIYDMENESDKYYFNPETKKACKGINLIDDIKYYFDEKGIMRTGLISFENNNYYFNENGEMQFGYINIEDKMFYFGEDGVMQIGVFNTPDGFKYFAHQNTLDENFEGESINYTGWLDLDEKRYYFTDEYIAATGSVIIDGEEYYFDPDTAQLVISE
Vc quorum ag-1: inducers of Vibrio cholerae quorum light production without autoinducers, primary screen, BH1578 luxS cqsA deficient, single point; V. cholerae BH1578 lux reporter, luminescence, 6 h; AID 588436, 2011; hit rate 0.16% among 350,000; activation, % at 18.7 µM; in the data active = activation mostly above about 9.7%, no sharp cut-off
BioA inh: M. tuberculosis BioA enzyme inhibitors, primary screen, biochemical, plate reader, single point, HTS. 7,8-diaminopelargonic acid synthase BioA (Mycobacterium tuberculosis). purified M. tuberculosis BioA enzyme. inhibition, % at 9.99 µM. hit rate 0.096% among 360,000. AID 602481, 2012; in the data active = inhibition above about 40%
Vc quorum ag-2: V. cholerae lux activation without autoinducers – BH1578 luxS cqsA deficient, cherry-pick, plate reader, dose response; activation, % at 50 µM; AID 602243, 2012; 620 tested, under 10 active; shares compounds with Vc quorum ag-1; V. cholerae BH1578 lux reporter, luminescence, 6 h; call rule not given here
Active calls of the source: *; i = inactive; . = no result shown. This is a sample that favours compounds with a hit; in the whole collection about 0.54% have one here.

SMILES	FadD28 FP inh	TcdB GH inh	Vc quorum ag-1	BioA inh	Vc quorum ag-2
O=C(C[C@H]1CC[C@@H]2[C@H](COC[C@H](O)CN2C(=O)Nc2ccc(Cl)cc2)O1)NCCc1ccncc1	.	0	.	0	.
COc1cccc(Nc2nc(NCCO)c3ccccc3n2)c1	.	.	40*	.	1
CCCNC(=O)C[C@@H]1CC[C@H]2[C@@H](COc3ccc(NC(=O)Nc4ccccc4F)cc3C(=O)N2C)O1	.	1	.	5	.
CCCN1CCN(C(=O)CCCNC(=O)Cn2cnc3sc(C)c(C)c3c2=O)CC1	0	.	14	5	5
O=C(NCc1ccco1)C1CCCN1S(=O)(=O)c1ccc2ccccc2c1 (configuration not stated)	-1	2	14	-2	0
CC(C)OC(=O)c1nnn(-c2nonc2N)c1CN1CCc2ccccc2C1	-2	.	5	0	.
CCOC(=O)N1CCN(C(=O)C2CCN(S(=O)(=O)CC)CC2)CC1	1	0	-6	-2	.
COc1ccc(NC(=O)N[C@H]2CC[C@H](CC(=O)NCc3ccccn3)O[C@H]2CO)cc1	.	0	.	2	.
CCOc1ccc(S(=O)(=O)Nc2ccc(C(=O)NCC(c3ccco3)N3CCCCC3)cc2)cc1 (configuration not stated)	0	1	14	-1	0
COCCOC(=O)N1C(=O)[C@@]2(c3cc(C#CCCO)ccc31)[C@H](C(=O)NC[C@H](O)c1ccccc1)[C@H]1C(=O)O[C@H](c3ccccc3)[C@H](c3ccccc3)N1[C@@H]2c1ccc(O)cc1	.	-1	.	-7	.
O=C(O)CC(C(=O)O)N1C(=O)/C(=C/c2ccc(-c3nc4ccccc4s3)o2)SC1=S (configuration not stated)	29*	.	-3	-3	.
COc1ccccc1NC(=O)N(C)C[C@H]1Oc2ncc(Br)cc2C(=O)N([C@H](C)CO)C[C@@H]1C	.	1	.	2	.
Cc1ccc(Cn2c(O)c(N=O)c3ccccc32)cc1	-2	1	20	.	.
Nc1ccc2c(c1)C(=O)c1cc(N)c(Cl)cc1-2	-1	1	i	-1	.
Cc1cc2c(cc1S(=O)(=O)NCc1ccccc1)OCC(=O)N2	0	1	0	1	.
COc1cc(C(=O)Nc2ccc(NC(=O)C(C)C)nc2)cc(OC)c1OC	-3	.	6.7*	1	0
CCOC(=O)c1nnn(-c2nonc2N)c1CN1CCc2ccccc2C1	-1	.	12	1	1
O=S(=O)(c1ccc(-c2ccccc2)cc1)N1CCN(Cc2ccc(OCCO)cc2)CC1	.	0	.	0	.
C[C@H]1CN([C@@H](C)CO)C(=O)c2cccc(NC(=O)c3ccncc3)c2O[C@H]1CN(C)C(=O)Nc1ccc(C(F)(F)F)cc1	.	0	.	1	.
Cn1c(=O)oc2cc(S(=O)(=O)N3CCN(c4ccc(F)cc4)CC3)ccc21	1	.	97*	-1	4
O=C(NCc1nc(-c2ccc(C(F)(F)F)cc2)no1)c1cccs1	-3	-1	-1	.	.
CCOC(=O)C1=C(C)NC2=C(C(=O)CCC2)C1c1coc2ccccc2c1=O (configuration not stated)	-3	2	i	-1	.
Cc1cc(C2C(C#N)=C(N)OC3=C2C(=O)CCC3)c(C)s1 (configuration not stated)	-2	.	10	-1	.
O=C(CN1CCN(c2ccc(F)cc2)CC1)Nc1cc(C(F)(F)F)ccc1Cl	0	.	25*	-2	1
CCOC(=O)c1ccccc1NC(=O)COC(=O)C1=COCCO1	4	.	12	.	-1
SMILES	FadD28 FP inh	TcdB GH inh	Vc quorum ag-1	BioA inh	Vc quorum ag-2
COc1ccc(S(=O)(=O)N2CCSC2c2ccc(N)cc2)cc1 (configuration not stated)	-1	.	12	-1	0
O=C(COC(=O)C1CCN(c2ccc(C(F)(F)F)cn2)CC1)NC1CCCCC1	-4	0	14	-1	0
COc1ccccc1N1CCN(CCCOc2ccc(F)cc2)CC1	-3	.	12	0	0
COc1cc(NC(=O)c2ccccc2)c(OC)cc1NC(=O)CN1C(=O)NC2(CCCCC2)C1=O	0	-1	-3	1	.
COc1cccc(C(=O)Nc2cc(C)on2)c1OC	0	1	0	-2	.
Cc1ccc(S(=O)(=O)Nc2cc(C(=O)NCCN(C)C)ccc2N2CCCCC2)cc1	1	.	17*	5	0
